“And” between values parts separate entries of the source, which are not always exact repeats. Equal values may be shown once. Results filed as inconclusive are left out. The source made the active and inactive calls. Unless noted, calls come from the whole dose curve; as a rule, active = well fitted curve in the direction sought with a large enough effect; inconclusive = small, poorly fitted or top-dose-only effect, or another doubt; inactive = no such curve, though single readings can be large; an effect the other way counts as inactive or inconclusive.
Tests used:
[1] = molecular target: Thyroid hormone receptor beta (Homo sapiens) (UniProt P10828); experiment: qHTS assay for small molecule antagonists of thyroid hormone receptor beta signaling (AID 588547; active = well fitted inhibition curve with a large enough effect in the signal ratio, with a control signal flat, not every such curve was filed as active; the % refers to the signal ratio;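 note: cells stimulated with 0.4 nM T3 agonist during compound exposure; series mostly up to about 77 µM; % is set by controls: 0 for no effect and ±100 for the full control effect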); settings: TR-UAS-bla HEK293, beta-lactamase ratio, antagonist mode, 18 h
Outline: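 Inhibition of T3-driven (0.4nM final) beta-lactamase reporter activity was measured over 0.59 nM to 92 uM compound after 18 h at 37 C. The cells were GripTite HEK293 TR-UAS-bla in charcoal/dextran-stripped serum, with CCF4 ratio read-out and IC50 from Hill fits.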

[2] = molecular target: Voltage-gated inwardly rectifying potassium channel KCNH2 (Homo sapiens) (UniProt Q12809); experiment: qHTS Assay for Small Molecule Inhibitors of the Human hERG Channel Activity (AID 588834);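 note: top concentration of the series differs between compounds; % is set by controls: 0 for no effect and ±100 for the full control effect; lower thallium flux fluorescence means stronger hERG block; nearly all actives have a fitted effect of over 50% in size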
Outline: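 Thallium-flux (FluxOR) read-out on FDSS: fluorescence read 10 s before and 2 min after stimulation buffer. hERG-BacMam-transduced U2OS cells, compound exposure about 10 min. AC50 by standard Hill equation.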

[3] = qHTS assay for small molecule agonists of the antioxidant response element (ARE) signaling pathway (AID 651741; active = well fitted activation curve with a large enough effect in the signal ratio; the % refers to the signal ratio; note: % of control where 0% means no effect)
Outline: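 Beta-lactamase reporter under ARE control in HepG2 cells, 2,000 per well, was induced by 16 h compound treatment at 37 C. Read-out was fluorescence from LiveBLAzer B/G FRET substrate after 2 h at room temperature.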

[4] = qHTS assay for small molecule activators of the p53 signaling pathway (AID 651743; active = well fitted activation curve with a large enough effect in the signal ratio, not every such curve was filed as active; the % refers to the signal ratio; note: series mostly up to about 92 µM; % of control where 0% means no effect); settings: HCT-116 p53RE-bla, beta-lactamase FRET ratio, 16 h; activation: stronger effect = higher value
Outline: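 After 16 hours compound treatment at 37 C, HCT-116 cells stably expressing p53RE-driven beta-lactamase were loaded with LiveBLAzer B/G FRET substrate for 2 hours at room temperature. Fluorescence intensity served as the p53 activation read-out.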

[5] = qHTS assay for small molecule activators of the nuclear factor-kappa B (NF-kB) signaling pathway (AID 651749; active = well fitted activation curve with a large enough effect in the signal ratio; the % refers to the signal ratio; note: series mostly up to about 77 µM; % of control where 0% means no effect); settings: NF-kB-bla ME-180 cells, beta-lactamase FRET ratio, 16 h; activation: stronger effect = higher value
Outline: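 Activation measured after 16 hr compound treatment at 37C, 5% CO2, of 2,000 ME-180 cells/well stably expressing an NF-kB response element–driven beta-lactamase reporter, via FRET-disruption fluorescence.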

[6] = qHTS assay for small molecule disruptors of the mitochondrial membrane potential - 5 hr assay (AID 651755; calls by dose curve; note: % is set by controls: 0 for no effect and ±100 for the full control effect; nearly all actives have a fitted effect of over 40% in size)
Outline: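 Membrane-potential dye readout: red aggregate (540 ex/590 em) versus green monomer (490 ex/535 em) fluorescence after 30 min dye loading, following 5 hr compound exposure at 37C of overnight-plated HepG2 cells.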

[7] = molecular target: Tumor necrosis factor (Homo sapiens) (UniProt P01375); experiment: qHTS assay to identify small molecules that stimulate Tumor Necrosis Factor-alpha (TNF-alpha) secretion (AID 651757; active = well fitted curve in the direction sought with a large enough effect in the signal ratio; the % refers to the signal ratio; note: 0% is about no effect)
Outline: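 Human monocytic THP-1 cells are plated, treated with compound and held at 37 C for 17 hrs. Labeled anti-TNF-alpha antibody mixture is then added; after 3 hr at room temperature, TR-FRET signal reports secreted TNF-alpha.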

[8] = qHTS assay to identify small molecules that stimulate interleukin-8 (IL-8) secretion (AID 651758; active = well fitted activation curve with a large enough effect in the signal ratio; the % refers to the signal ratio; note: 0% is about no effect)
Outline: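 Secreted IL-8 measured homogeneously by TR-FRET (two labelled anti-IL-8 antibodies, 1-3 h at room temperature) after a 16 h, 37 C compound treatment of THP-1 cells at 2000 cells/well.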

[9] = qHTS assay for environmental chemicals that activate the Aryl hydrocarbon Receptor (AhR) signaling pathway (AID 651777); settings: 1A2-DRE human hepatoma cells, luciferase, 24 h; activation: stronger effect = higher value; note: % of control where 0% means no effect; nearly all actives have a fitted effect of over 15% in size
Outline: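 Following a 24 hr incubation with test chemicals at 37 C and 5% CO2, 1A2-DRE human hepatoma cells received One-Glo reagent; after 30 min at room temperature, luciferase output reflected CYP1A2 induction via AhR.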

[10] = molecular target: Peroxisome proliferator-activated receptor alpha (Homo sapiens) (UniProt Q07869); experiment: qHTS assay for small molecule agonists of the peroxisome proliferator-activated receptor alpha (PPARalpha) signaling pathway (AID 651778); settings: PathHunter PPARalpha complementation, chemiluminescence, 6 h; stronger effect = higher value; note: % of control where 0% means no effect
Outline: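 Chemiluminescence from complemented enzyme reported PPARalpha activation in cells after 6 hr of compound treatment at 37 C. The detection reagent was incubated for 60 min at room temperature, and compounds were scored as agonists.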

[11] = molecular target: Nuclear receptor ROR-gamma (Homo sapiens) (UniProt P51449); experiment: qHTS assay for small molecule antagonists of the retinoid-related orphan receptor gamma (ROR-gamma) signaling pathway (AID 651802);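 note: CHO cells with doxycycline-induced ROR-gamma expression; series mostly up to about 92 µM; % is set by controls: 0 for no effect and ±100 for the full control effect; nearly all actives have a fitted effect of over 60% in size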
Outline: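 Steps: cells dispensed; compound or DMSO transferred by pin tool; doxycycline added to induce the ROR response element-driven luciferase; plates held 16hr at 37C; ONE-Glo added and luminescence measured.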

[12] = qHTS assay for small molecule agonists of the antioxidant response element (ARE) signaling pathway measured by Nrf2-dependant transcriptional activity (AID 720636; active = well fitted curve in the direction sought with a large enough effect in the repeat runs; an effect the other way counts as inactive or inconclusive;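 note: HepG2 cells with an ARE-driven luciferase reporter; % of control where 0% means no effect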)
Outline: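 ONE-Glo luminescence, read 30 min after reagent addition at room temperature, reflected ARE reporter activity in HepG2 cells that had been incubated with compound for 16 hr at 37 C in 1% dialyzed FBS.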

[13] = qHTS assay for small molecule antagonists of the retinoid-related orphan receptor gamma (ROR-gamma) signaling pathway - cell viability counter screen (AID 720652; active = well fitted curve in the direction sought with a large enough effect in the repeat runs; an effect the other way counts as inactive or inconclusive;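 note: CHO reporter cells with doxycycline-induced ROR-gamma expression; series mostly up to about 92 µM; compound exposure lasted 16 hr before ATP read; % is set by controls: 0 for no effect and ±100 for the full control effect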)
Outline: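 Steps: seed CHO cells bearing TET-inducible ROR and ROR response element-luciferase; rest 5 hr at 37 C; add compound, then doxycycline; incubate 16 hr; add CellTiter-Glo and read luminescence as ATP-based viability.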

[14] = qHTS assay for small molecule agonists of the antioxidant response element (ARE) signaling pathway measured by Nrf2-dependant transcriptional activity - cell viability counter screen (AID 720653; active = well fitted curve in the direction sought with a large enough effect in the repeat runs; an effect the other way counts as inactive or inconclusive; note: % is set by controls: 0 for no effect and ±100 for the full control effect); settings: ARE-bla HepG2 viability, CellTiter-Glo ATP luminescence, 16 h; stronger effect = lower value
Outline: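 Cytotoxicity counter screen: intracellular ATP quantified by CellTiter-Glo luminescence in the same ARE-bla HepG2 plates, after 16 h compound exposure and a 2 h beta-lactamase substrate step.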

[15] = qHTS assay for cell viability of HEK293 cells (AID 743288); settings: ATP luminescence (CellTiter-Glo), 18 h; max response: stronger effect = lower value; note: % is set by controls: 0 for no effect and ±100 for the full control effect; nearly all actives have a fitted effect of over 50% in size
Outline: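 ATP luminescence (CellTiter-Glo) reports metabolically competent cell number after parental HEK293 cells, 2,000/well, were treated with DMSO-dissolved compounds for 18 h at 37 C; reagent incubation 30 min, room temperature.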

[16] = qHTS assay for cell viability of the p53RE-bla HCT-116 cell line (AID 743292); note: % is set by controls: 0 for no effect and ±100 for the full control effect; nearly all actives have a fitted effect of over 55% in size
Outline: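 After plating at 4,000 cells per well and a 5 h rest at 37 C, HCT-116 cells carrying p53RE-bla received test chemicals in DMSO. Sixteen hours later at 37 C, CellTiter-Glo was added and luminescence recorded following 30 min at room temperature.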

[17] = molecular target: Rap guanine nucleotide exchange factor 3 (Homo sapiens) (UniProt O95398); experiment: Confirmatory qHTS for antagonist of cAMP-regulated guanine nucleotide exchange factor 3 (EPAC1) (AID 1645880);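 note: plate controls were DMSO only for no effect and full effect of the ATA control for full effect; nearly all actives have a fitted effect of over 55% in size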
Outline: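 Released BODIPY-GDP fluoresces less than Rap1-bound BODIPY-GDP; the signal is followed at 480/540 nm at 5-min intervals over 30 min, after 5 min at room temperature. Reactions contain 100 nM EPAC1, 250 nM RAP1B-BODIPY-GDP and 50 uM GDP; results are normalized to ATA and DMSO.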

[18] = molecular target: Rap guanine nucleotide exchange factor 3 (Homo sapiens) (UniProt O95398); experiment: Confirmatory qHTS for agonist of cAMP-regulated guanine nucleotide exchange factor 3 (EPAC1) (AID 1645881);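 note: EPAC1 catalysed release of BODIPY-GDP from Rap1B seen as fluorescence loss; 100% = effect of cAMP agonist control; nearly all actives have a fitted effect of over 75% in size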
[19] = molecular target: Rap guanine nucleotide exchange factor 4 (Homo sapiens) (UniProt Q8WZA2); experiment: Confirmatory qHTS for agonist of cAMP-regulated guanine nucleotide exchange factor 4 (EPAC2) (AID 1645884);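 note: nucleotide exchange releases bodipy-GDP from Rap1 and this lowers its fluorescence; % is set by controls: 0 for no effect and ±100 for the full control effect; nearly all actives have a fitted effect of over 65% in size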
[20] = molecular target: Rap guanine nucleotide exchange factor 4 (Homo sapiens) (UniProt Q8WZA2); experiment: Confirmatory qHTS for antagonist of cAMP-regulated guanine nucleotide exchange factor 4 (EPAC2) (AID 1645885); note: % is set by controls: 0 for no effect and ±100 for the full control effect; nearly all actives have a fitted effect of over 25% in size
[21] = molecular target: Rap guanine nucleotide exchange factor 3 (Homo sapiens) (UniProt O95398); experiment: Counterscreen qHTS for antagonist of cAMP-regulated guanine nucleotide exchange factor 3 (EPAC1) (AID 1645888); note: % of control where 0% means no effect
Outline: (§1)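 Rap1B-BODIPY-GDP 250 nM + GDP 50 uM; cpds 7-pt, final 9.74 nM–152 uM (activator mode) or from 7.32 nM upwards (inhibitor mode); RT; FI 480/540 nm at 5 and 30 min, then ± cAMP, reread.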

[22] = molecular target: Rap guanine nucleotide exchange factor 3 (Homo sapiens) (UniProt O95398); experiment: Counterscreen qHTS for agonist of cAMP-regulated guanine nucleotide exchange factor 3 (EPAC1) (AID 1645889); note: % of control where 0% means no effect; nearly all actives have a fitted effect of over 40% in size
Outline: as §1

[23] = molecular target: Nuclear receptor subfamily 1 group I member 2 (Rattus norvegicus) (UniProt Q9R1A7); experiment: qHTS assay for small molecule activators of the rat pregnane X receptor (rPXR) signaling pathway (AID 651751; call rule not given here; note: 0% is about no effect); settings: rPXR reporter cells, luciferase (One-Glo), 24 h
[24] = qHTS assay for small molecule activators of the human pregnane X receptor (PXR) signaling pathway (AID 720659; call rule not given here; note: 0% is about no effect)

Chain of Rap guanine nucleotide exchange factor 3 (Homo sapiens) (O95398 whole entry, looked up): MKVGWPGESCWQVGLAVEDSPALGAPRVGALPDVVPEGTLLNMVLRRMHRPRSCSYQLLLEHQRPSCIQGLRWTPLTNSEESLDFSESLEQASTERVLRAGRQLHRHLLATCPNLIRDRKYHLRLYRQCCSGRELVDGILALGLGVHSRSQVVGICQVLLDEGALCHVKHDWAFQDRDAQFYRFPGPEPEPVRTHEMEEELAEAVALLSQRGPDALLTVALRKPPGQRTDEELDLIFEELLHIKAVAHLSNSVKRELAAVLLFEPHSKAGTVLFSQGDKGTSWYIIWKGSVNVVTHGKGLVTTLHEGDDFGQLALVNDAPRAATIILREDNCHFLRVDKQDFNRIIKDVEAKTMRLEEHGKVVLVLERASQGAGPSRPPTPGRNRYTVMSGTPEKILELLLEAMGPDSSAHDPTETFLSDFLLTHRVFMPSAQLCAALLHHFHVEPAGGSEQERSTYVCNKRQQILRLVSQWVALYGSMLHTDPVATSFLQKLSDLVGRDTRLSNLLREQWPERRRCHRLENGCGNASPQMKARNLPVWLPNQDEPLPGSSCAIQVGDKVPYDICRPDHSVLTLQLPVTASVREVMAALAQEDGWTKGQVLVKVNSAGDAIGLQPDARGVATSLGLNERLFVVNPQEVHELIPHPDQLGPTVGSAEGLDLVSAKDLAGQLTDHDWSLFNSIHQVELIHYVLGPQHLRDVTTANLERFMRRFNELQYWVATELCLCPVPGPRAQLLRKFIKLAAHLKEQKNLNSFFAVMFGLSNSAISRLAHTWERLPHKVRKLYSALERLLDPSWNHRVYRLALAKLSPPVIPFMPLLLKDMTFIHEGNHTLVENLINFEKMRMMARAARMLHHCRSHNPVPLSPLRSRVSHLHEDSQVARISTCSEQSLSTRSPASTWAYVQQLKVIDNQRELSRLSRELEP
Chain of Nuclear receptor subfamily 1 group I member 2 (Rattus norvegicus) (Q9R1A7 whole entry, looked up): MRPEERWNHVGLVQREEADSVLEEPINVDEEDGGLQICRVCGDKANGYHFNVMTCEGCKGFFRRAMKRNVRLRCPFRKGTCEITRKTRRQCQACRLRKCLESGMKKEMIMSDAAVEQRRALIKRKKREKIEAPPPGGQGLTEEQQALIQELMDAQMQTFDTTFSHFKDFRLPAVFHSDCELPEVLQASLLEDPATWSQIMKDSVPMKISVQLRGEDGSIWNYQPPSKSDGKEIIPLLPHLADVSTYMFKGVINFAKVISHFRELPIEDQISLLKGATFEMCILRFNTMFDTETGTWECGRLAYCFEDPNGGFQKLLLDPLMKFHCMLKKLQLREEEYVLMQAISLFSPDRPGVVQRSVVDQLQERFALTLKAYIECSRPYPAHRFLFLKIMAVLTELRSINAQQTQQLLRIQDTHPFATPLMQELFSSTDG
Chain of Thyroid hormone receptor beta (Homo sapiens) (P10828 whole entry, looked up): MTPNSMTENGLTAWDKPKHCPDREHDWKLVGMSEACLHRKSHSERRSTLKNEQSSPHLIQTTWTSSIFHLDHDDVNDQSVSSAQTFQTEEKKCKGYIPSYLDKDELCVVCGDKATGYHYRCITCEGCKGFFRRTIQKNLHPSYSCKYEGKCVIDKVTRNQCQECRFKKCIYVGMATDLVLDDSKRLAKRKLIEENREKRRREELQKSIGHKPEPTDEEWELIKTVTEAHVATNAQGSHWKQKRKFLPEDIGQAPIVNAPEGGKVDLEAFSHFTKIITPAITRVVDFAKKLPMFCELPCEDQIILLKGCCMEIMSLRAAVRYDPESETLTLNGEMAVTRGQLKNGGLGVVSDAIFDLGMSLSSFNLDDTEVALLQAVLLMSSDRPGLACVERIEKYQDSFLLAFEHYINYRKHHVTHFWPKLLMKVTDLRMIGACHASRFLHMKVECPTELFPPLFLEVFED
Chain of Rap guanine nucleotide exchange factor 4 (Homo sapiens) (Q8WZA2 whole entry, looked up): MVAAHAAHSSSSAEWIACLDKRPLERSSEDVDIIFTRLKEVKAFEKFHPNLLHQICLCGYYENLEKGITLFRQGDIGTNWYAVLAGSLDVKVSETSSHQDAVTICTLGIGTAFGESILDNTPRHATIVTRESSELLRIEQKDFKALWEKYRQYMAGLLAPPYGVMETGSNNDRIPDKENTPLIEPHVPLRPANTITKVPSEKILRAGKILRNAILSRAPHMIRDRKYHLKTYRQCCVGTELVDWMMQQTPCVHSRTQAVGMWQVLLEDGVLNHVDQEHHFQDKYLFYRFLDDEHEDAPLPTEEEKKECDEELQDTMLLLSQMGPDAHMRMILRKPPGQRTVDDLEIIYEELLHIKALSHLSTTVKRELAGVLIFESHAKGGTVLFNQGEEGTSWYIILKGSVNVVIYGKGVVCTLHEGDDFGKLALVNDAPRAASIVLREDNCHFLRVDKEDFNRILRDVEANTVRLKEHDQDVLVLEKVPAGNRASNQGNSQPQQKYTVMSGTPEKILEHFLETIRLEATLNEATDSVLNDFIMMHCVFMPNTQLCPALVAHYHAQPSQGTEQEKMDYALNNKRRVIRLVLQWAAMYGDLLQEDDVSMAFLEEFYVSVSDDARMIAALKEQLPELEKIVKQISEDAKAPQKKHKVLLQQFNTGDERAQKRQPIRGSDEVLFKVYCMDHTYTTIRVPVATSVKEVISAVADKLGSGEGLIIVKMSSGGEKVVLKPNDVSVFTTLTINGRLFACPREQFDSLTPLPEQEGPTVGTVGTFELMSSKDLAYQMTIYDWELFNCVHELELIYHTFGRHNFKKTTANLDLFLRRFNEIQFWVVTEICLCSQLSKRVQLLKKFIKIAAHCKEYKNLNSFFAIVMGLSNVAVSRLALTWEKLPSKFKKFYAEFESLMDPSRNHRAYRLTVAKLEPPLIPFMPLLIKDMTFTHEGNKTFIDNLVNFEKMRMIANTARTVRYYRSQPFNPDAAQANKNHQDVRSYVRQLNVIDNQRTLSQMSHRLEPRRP
Chain of Peroxisome proliferator-activated receptor alpha (Homo sapiens) (Q07869 whole entry, looked up): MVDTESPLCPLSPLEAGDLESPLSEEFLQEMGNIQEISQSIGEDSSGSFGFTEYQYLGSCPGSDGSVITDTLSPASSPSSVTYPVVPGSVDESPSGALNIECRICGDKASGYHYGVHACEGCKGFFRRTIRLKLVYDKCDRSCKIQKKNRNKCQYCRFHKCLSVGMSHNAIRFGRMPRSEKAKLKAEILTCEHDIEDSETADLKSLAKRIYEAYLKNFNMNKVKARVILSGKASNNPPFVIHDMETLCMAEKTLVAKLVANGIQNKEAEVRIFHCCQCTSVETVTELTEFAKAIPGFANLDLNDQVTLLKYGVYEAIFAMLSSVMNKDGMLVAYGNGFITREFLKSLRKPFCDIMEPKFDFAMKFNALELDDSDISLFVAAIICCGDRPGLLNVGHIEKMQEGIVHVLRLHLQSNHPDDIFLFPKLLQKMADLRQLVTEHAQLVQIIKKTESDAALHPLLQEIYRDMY
Chain of Nuclear receptor ROR-gamma (Homo sapiens) (P51449 whole entry, looked up): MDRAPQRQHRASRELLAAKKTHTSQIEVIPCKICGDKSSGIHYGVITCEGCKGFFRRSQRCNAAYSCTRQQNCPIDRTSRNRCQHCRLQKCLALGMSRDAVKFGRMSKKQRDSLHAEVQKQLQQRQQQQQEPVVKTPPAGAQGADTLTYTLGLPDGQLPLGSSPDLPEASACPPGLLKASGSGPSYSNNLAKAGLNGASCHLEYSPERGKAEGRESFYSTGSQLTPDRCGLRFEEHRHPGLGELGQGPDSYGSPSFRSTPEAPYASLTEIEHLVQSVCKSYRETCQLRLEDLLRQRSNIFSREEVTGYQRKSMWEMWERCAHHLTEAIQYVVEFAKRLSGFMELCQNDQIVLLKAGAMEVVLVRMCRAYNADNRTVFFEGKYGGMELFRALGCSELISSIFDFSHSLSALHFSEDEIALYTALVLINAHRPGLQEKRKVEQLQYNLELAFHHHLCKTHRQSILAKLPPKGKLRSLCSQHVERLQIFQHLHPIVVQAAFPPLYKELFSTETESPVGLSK
Chain of Tumor necrosis factor (Homo sapiens) (P01375 whole entry, looked up): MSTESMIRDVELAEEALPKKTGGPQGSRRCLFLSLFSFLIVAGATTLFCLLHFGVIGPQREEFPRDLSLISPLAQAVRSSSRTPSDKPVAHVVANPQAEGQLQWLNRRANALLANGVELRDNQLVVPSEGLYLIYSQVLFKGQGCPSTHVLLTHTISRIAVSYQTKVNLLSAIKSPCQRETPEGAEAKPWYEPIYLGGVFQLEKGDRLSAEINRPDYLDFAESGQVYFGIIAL

CCCOC(=O)c1ccccc1C(=O)OCCC
inactive: activity change % (negative = inhibition) [1] 0.697% and -6.62% | Potency [2] | Potency [3] | activation [4] -4.2% and 2.37% | activation [5] -0.812% and -1.55% | Potency [6] | outcome [7] | Potency [8] | activation [9] -1.57% and -0.202% | max response [10] -3.23% and -0.333% | Potency [11] | outcome [12] | Potency [13] | max response [14] 2.53% and -0.566% | max response [15] -2.21% and -12.8% | Potency [16] | Potency [17] | Potency [18] | activation [19] -6.75% [at 17.1 µM, percent relative to cAMP agonist control] | activity change, negative = inhibition [20] -25.7% [at 12.7 µM] | activity change, negative = inhibition [21] -2.66% [at 30.8 µM] | activation [22] 23.9% [at 30.8 µM] | max response [23] 4.44% and -1.18% | outcome [24]
